Screens: PubChem, National Center for Advancing Translational Sciences (NCATS)
KB-V1 MDR tox = kills drug-selected multidrug resistant KB-V1 cells; KB-V1 MDR cells viability, CellTiter-Glo, 72 h; Potency, µM (titrated, usually from 46.1 µM), most hits filed as cytotoxic; 3.4% of 400,000 active; AID 1347076; note: % is set by controls: 0 for no effect and ±100 for the full control effect; nearly all actives have a fitted effect of over 60% in size
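KB-V1 MDR subline cells in DMEM (phenol-red free, 10% FBS) exposed to compounds in qHTS concentration series for 72 h at 37 degrees C. Viability read by CellTiter-Glo luminescence; concentration-effect curves fitted after normalization and correction.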
KB-3-1 tox = KB-3-1 parental cell cytotoxicity; KB-3-1 viability, CellTiter-Glo ATP luminescence, 72 h; Potency, µM (series often up to 46.1 µM), most hits filed as cytotoxic; 1.4% of 400,000 active; AID 1347075; note: % is set by controls: 0 for no effect and ±100 for the full control effect; nearly all actives have a fitted effect of over 60% in size
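KB-3-1 parental drug-naive adenocarcinoma cells in DMEM/10% FBS, incubated 72 h at 37 C with pin-transferred compounds across a concentration series. Viability by CellTiter-Glo luminescence; concentration-response curves fitted after normalization.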
MCF10A rerep = DNA re-replication induction in MCF 10a cells; MCF 10A DNA re-replication, Hoechst nuclear intensity, 48 h; Potency, µM (series often up to 46.1 µM), without a hit: at the highest dose activity, positive = re-replication, hits mostly activators; 2.9% of 350,000 active; AID 624296; note: % of control where 0% means no effect; nearly all actives have a fitted effect of over 50% in size
SW480 rereplic = induces DNA re-replication in SW480 colon adenocarcinoma cells; SW480 DNA re-replication, Hoechst DNA content imaging, 48 h; Potency, µM (series often up to 46.1 µM), for the others: top-dose re-replication activation, most hits filed as activators; 1.8% of 340,000 active; AID 624297; note: % of control where 0% means no effect; nearly all actives have a fitted effect of over 55% in size
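Hoechst fluorescence of nuclei (405 nm excitation, 500-530 nm emission) measured by plate-scanning imager after 48 hr compound exposure at 37 C; re-replication scored as increased number of nuclei with elevated intensity.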
VP16 counter = inhibits Gal4-VP16 luciferase reporter, ROR gamma counter-screen; Drosophila S2 Gal4-VP16 UAS-luciferase, luminescence, 20 h; Potency, µM (titrated, usually from 53.6 µM), without a hit: at the highest dose activity, negative = inhibition, usual class: inhibitors; 3.5% of 310,000 active;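 note: Gal4-VP16 expression switched on by copper sulfate through the metallothionein promoter; % is set by controls: 0 for no effect and ±100 for the full control effect; nearly all actives have a fitted effect of over 50% in size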
RORgamma inh = inhibitors of mouse ROR gamma transcriptional activity. Drosophila S2 Gal4-RORgamma UAS-luciferase reporter, 20 h. 5.4% of 310,000 active. P51450. AID 2551. Potency, µM (series often up to 53.6 µM), for inactives: top-dose activity change, negative = inhibition, hits mostly inhibitors; note: % is set by controls: 0 for no effect and ±100 for the full control effect; nearly all actives have a fitted effect of over 60% in size
Target sequence (P51450 whole entry, looked up, the tested form may be a part): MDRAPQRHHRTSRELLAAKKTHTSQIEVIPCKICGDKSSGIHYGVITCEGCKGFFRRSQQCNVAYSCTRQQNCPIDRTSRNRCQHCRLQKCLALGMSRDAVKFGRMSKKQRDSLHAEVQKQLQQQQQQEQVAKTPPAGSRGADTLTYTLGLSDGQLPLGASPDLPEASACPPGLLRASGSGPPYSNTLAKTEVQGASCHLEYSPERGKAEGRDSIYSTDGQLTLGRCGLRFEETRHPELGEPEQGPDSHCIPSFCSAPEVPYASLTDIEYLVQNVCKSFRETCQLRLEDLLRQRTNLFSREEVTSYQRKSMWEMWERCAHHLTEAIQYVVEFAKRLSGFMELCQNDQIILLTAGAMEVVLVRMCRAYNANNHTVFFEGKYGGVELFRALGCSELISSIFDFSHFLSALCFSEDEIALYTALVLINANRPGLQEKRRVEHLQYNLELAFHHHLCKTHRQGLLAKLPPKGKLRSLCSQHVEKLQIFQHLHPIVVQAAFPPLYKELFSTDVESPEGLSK
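Luciferase reporter read in Schneider cells carrying Gal4-RORγ (mouse) and UAS-Photinus luciferase; cells given compound 1 h before 700 uM copper sulfate induction, then incubated 20 h at ambient temperature.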
Active calls of the source: *. Most compounds without a hit are left out; they make up all but 10% or so of the library. Calls come from the whole dose curve; as a rule, active = well fitted curve in the direction sought with a large enough effect; inconclusive = small, poorly fitted or top-dose-only effect, or another doubt; inactive = no such curve, though single readings can be large; an effect the other way counts as inactive or inconclusive. Potency is the fitted concentration of half-maximal effect.

How did CCC(=O)OC1CCC2C3CCC4CC(=O)C=CC4(C)C3CCC12C (stereo not drawn) do in these assays?
KB-V1 MDR tox: 5.8µM*; KB-3-1 tox: 10.3µM*; MCF10A rerep: inconclusive; SW480 rereplic: inconclusive

What do the screens show for `C/C(=C\c1ccc(N(C)C)cc1)[N+](=O)[O-]`?
KB-V1 MDR tox: inconclusive; KB-3-1 tox: inconclusive; MCF10A rerep: 2.59µM*; SW480 rereplic: 5.8µM*; VP16 counter: 22.4µM*; RORgamma inh: 7.08µM*

What do the screens show for `O=C1C=CC2C3C(=O)N(c4ccccc4)C(=O)C3C1N2Cc1ccccc1` (stereo not drawn)?
KB-V1 MDR tox: 18.4µM*; KB-3-1 tox: inconclusive; MCF10A rerep: inconclusive; SW480 rereplic: 3.66µM*

How did O=C1CC2OCC=C3CN4CC[C@@]56c7ccccc7N1C5C2C3CC46 (stereo partly drawn) do in these assays?
VP16 counter: 0.4%; RORgamma inh: -14.2%

Results for CC1N(P(=O)(c2ccccc2)c2ccccc2)CC(O)(c2ccccc2)CC12CC2 (stereo not drawn) ?
VP16 counter: -10.5%; RORgamma inh: -25.5%

Results for O=S(c1ccccc1)c1ccccc1 ?
KB-V1 MDR tox: inactive; KB-3-1 tox: inactive; MCF10A rerep: -21.9%; SW480 rereplic: -2.8%

What do the screens show for `O=C(/C=C/c1ccc2c(c1)OCO2)c1c(O)n(CCC2=CCCCC2)c(=O)[nH]c1=O`?
KB-V1 MDR tox: 7.31µM*; KB-3-1 tox: inconclusive; MCF10A rerep: 1.84µM*; SW480 rereplic: -0.1%; VP16 counter: -21.6%; RORgamma inh: -4.8%

What do the screens show for `COc1cc2[nH]c(=S)n(-c3ccccc3)c(=O)c2cc1OC`?
KB-V1 MDR tox: inactive; KB-3-1 tox: inactive; MCF10A rerep: -10.7%; SW480 rereplic: -12.0%; VP16 counter: -29.9%; RORgamma inh: 3.98µM*

Results for O=C(O)C1CN(CP(=O)(O)O)CCN1 (stereo not drawn) ?
VP16 counter: -3.5%; RORgamma inh: -1.6%

What do the screens show for `O=[N+]([O-])c1ccc(-c2ccccc2)c([As](=O)(O)O)c1`?
KB-V1 MDR tox: inactive; KB-3-1 tox: inactive; MCF10A rerep: 23.1µM*; SW480 rereplic: 15.8%; VP16 counter: -7.3%; RORgamma inh: -1.2%

Results for Cc1ccc(C[n+]2c(-c3ccc(C)cc3)cc(-c3ccc(C)cc3)cc2-c2ccc(C)cc2)cc1 ?
KB-V1 MDR tox: inconclusive; KB-3-1 tox: 5.8µM*; MCF10A rerep: 23.1µM*; SW480 rereplic: inconclusive

How did CN1CC(C(=O)c2ccccc2)C(c2ccccc2)C1 (stereo not drawn) do in these assays?
KB-V1 MDR tox: inactive; KB-3-1 tox: inactive; MCF10A rerep: -10.2%; SW480 rereplic: 9.8%; VP16 counter: -18.1%; RORgamma inh: 5.7%

Results for CCOP(=O)(OCC)C(=Cc1cc(C(C)(C)C)c(O)c(C(C)(C)C)c1)P(=O)(OCC)OCC ?
VP16 counter: -10.8%; RORgamma inh: inconclusive

What do the screens show for `Cc1ccc(CNCCc2ccccc2F)cc1`?
KB-V1 MDR tox: inactive; KB-3-1 tox: inactive; MCF10A rerep: inconclusive; SW480 rereplic: -0.7%; VP16 counter: 4.2%; RORgamma inh: -0.6%

How did CCOC(=O)C12C(=O)OCC1C2c1ccccc1 (stereo not drawn) do in these assays?
KB-V1 MDR tox: inactive; KB-3-1 tox: inconclusive

What do the screens show for `c1ccc(-c2ccccc2)cc1`?
VP16 counter: 0.2%; RORgamma inh: 4.4%

How did OC(c1cccc(Cl)c1)(c1cccc(Cl)c1)C1CN2CCC1CC2 (stereo not drawn) do in these assays?
KB-V1 MDR tox: inconclusive; KB-3-1 tox: inconclusive; MCF10A rerep: inconclusive; SW480 rereplic: 6.9%; VP16 counter: 11.2µM*; RORgamma inh: 6.31µM*

Results for CC1(C)CC2CC(C)(CN2S(=O)(=O)c2cccc(C(=O)OCC(=O)NC(N)=O)c2)C1 (stereo not drawn) ?
KB-V1 MDR tox: inactive; KB-3-1 tox: inactive; MCF10A rerep: -6.4%; SW480 rereplic: inconclusive

What do the screens show for `CCc1ccc(N2C(=O)NC(=O)C(CCc3ccncc3)(CCc3ccncc3)C2=O)cc1`?
KB-V1 MDR tox: inactive; KB-3-1 tox: inactive; MCF10A rerep: 2.0%; SW480 rereplic: -6.3%; VP16 counter: -8.6%; RORgamma inh: 31.2%

What do the screens show for `C=C1C(=O)OC2CC(C)C3C=CC(=O)C3(C)C(O)C12` (stereo not drawn)?
KB-V1 MDR tox: 3.66µM*; KB-3-1 tox: 3.26µM*; MCF10A rerep: 17.8%; SW480 rereplic: inconclusive

Results for Clc1cccc(/C=N\Nc2nccs2)c1 ?
KB-V1 MDR tox: inconclusive; KB-3-1 tox: inactive; MCF10A rerep: 5.8µM*; SW480 rereplic: -1.9%; VP16 counter: inconclusive; RORgamma inh: 11.2µM*

What do the screens show for `Cc1nn(-c2ccccc2)c2c1C(c1ccc(F)cc1F)C(C#N)=C(N)O2` (stereo not drawn)?
KB-V1 MDR tox: inactive; KB-3-1 tox: inactive; MCF10A rerep: inconclusive; SW480 rereplic: -0.1%; VP16 counter: 7.9%; RORgamma inh: inconclusive

How did C=C(C)c1cc2cc(C(C)=O)c(O)cc2o1 do in these assays?
VP16 counter: -7.7%; RORgamma inh: inconclusive

How did CCN1CCN(CC(c2ccccc2)c2ccccc2)CC1 do in these assays?
KB-V1 MDR tox: inactive; KB-3-1 tox: inactive; MCF10A rerep: inconclusive; SW480 rereplic: -33.4%; VP16 counter: -5.8%; RORgamma inh: 20µM*

What do the screens show for `CCOC(=O)C1C(=O)N(C)C2(C)CC1c1cc(OC)ccc1O2` (stereo not drawn)?
KB-V1 MDR tox: inactive; KB-3-1 tox: inactive; MCF10A rerep: 4.0%; SW480 rereplic: 5.9%; VP16 counter: -6.8%; RORgamma inh: -15.0%

How did CC(=O)O[C@H]1C[C@@H]2OC3C=C(C)CCC3(C)[C@@]1(C)[C@@]21CO1 (stereo partly drawn) do in these assays?
KB-V1 MDR tox: 1.64µM*; KB-3-1 tox: 2.31µM*; MCF10A rerep: 1.03µM*; SW480 rereplic: 9.2µM*

How did COC(=O)[C@@H]1[C@@H](O)[C@@]2(O)c3c(OC)cc(OC)cc3O[C@@]2(c2ccc(OC)cc2)[C@H]1c1ccccc1 do in these assays?
VP16 counter: 0.1µM*; RORgamma inh: 0.398µM*
